Results from PubChem BioAssay AID488890 (Southern Research Specialized Biocontainment Screening …, 2010).
The whole screen tested about 320,000 compounds, of which about 1,300 (0.41%) were called active. About 3% were inconclusive and are not listed. No rule for the calls is given here. These entries were drawn from the full list. Entries with a potency or affinity are not part of this list.

Assay: growth inhibition of non-replicating M. tuberculosis (AID 488890);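 also: plate controls were DMSO cells for no effect and high antibiotic wells for full effect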
Conditions: Mycobacterium tuberculosis non-replicating, at 25 µM, stronger effect = higher value

Compared with `CCCn1c(=O)c(C(=O)NNS(=O)(=O)c2ccc(Cl)cc2)c(O)c2ccccc21`, `NS(=O)(=O)c1ccc(NC(=O)Cn2nc(C(=O)O)c3ccccc3c2=O)cc1` is lower in inhibition: 30.4% for the first, 2.92% for the second.

Going from `COc1cc(/C=N\Nc2nncn2N)ccc1OC(C)=O` to `COc1ccc(OC)c(N/C(C)=C/C(=O)c2ccncc2)c1`, the inhibition falls from 8.91% to 0%.

Going from `COc1ccc(S(=O)(=O)NC(CC(=O)NCCc2ccc(OC)c(OC)c2)c2ccco2)cc1` (stereo unspecified) to `COc1ccc(CCNC(=O)C2CCN(C(=O)c3ccc(Br)cc3)CC2)cc1OC`, the inhibition rises from -6.87% to -3.89%.

Compared with `COCCSc1ccccc1C(=O)N1CCC(Cc2ccccc2)CC1`, `O=C(CCc1ccccc1)N1CCN(c2ccc(F)cc2)CC1` is higher in inhibition: 12.1% for the first, 73.8% for the second.

Going from `O=C(N/N=C/c1ccc([N+](=O)[O-])o1)c1ccc(O)cc1` to `O=C(N/N=C\c1ccncc1)c1ccccc1O`, the inhibition falls from 76.5% to 19.9%.

First: O=C(N/N=C/c1ccncc1)c1sc2ccccc2c1Cl
Second: O=C(N/N=C/c1ccc(OCc2ccccc2)cc1)c1ccco1
The inhibition of the first is higher: 67.1% for the first, 6.81% for the second.

Going from `CCN(CC)C(=O)Cn1cc(S(=O)(=O)CC(=O)Nc2ccc(F)cc2)c2ccccc21` to `O=C(COC(=O)c1ccccc1C(=O)c1ccccc1)NCc1ccc(F)cc1`, the inhibition rises from -1.96% to 31.8%.

First: C/C(=N\NC(=O)c1ccccc1[N+](=O)[O-])c1c(O)cc(C)oc1=O
Second: C/C(=N\NC(=O)c1ccccc1O)c1c(O)cc(C)oc1=O
The inhibition of the first is lower: 11.3% for the first, 76.5% for the second.

Going from `CCc1ccccc1N/N=C(/C)c1c(O)cc(C)oc1=O` to `C/C(=N\Nc1ccccc1)c1c(O)cc(C)oc1=O`, the inhibition rises from 19.8% to 54.3%.

Compared with `CCCCCC(=O)c1ccc(O)cc1O`, `CCc1ccc(OCC(=O)N/N=C(\C)c2ccc(O)cc2O)cc1` is higher in inhibition: 44.3% for the first, 69% for the second.

First: C/C(=N\NC(=O)c1cccnc1)c1c(O)cc(C)oc1=O
Second: O=C(Nc1ncccc1O)c1ccc2c(c1)OCCO2
The inhibition of the first is higher: -4.46% for the first, -9.11% for the second.

First: CCCCCCCCC(=O)N/N=C(\C)c1ccco1
Second: CCC(CC)c1nnc(NC(=O)c2ccco2)s1
The inhibition of the first is lower: -9.44% for the first, 14.7% for the second.

First: C/C(=C\c1ccccc1)CN1CCC(C(=O)N2CCCC(C)C2)CC1 (stereo unspecified)
Second: COC1CCCN(Cc2c(C(=O)N3CCN(C4CCCCC4)CC3)nc3ccccn23)C1 (stereo unspecified)
The inhibition of the first is higher: 22.3% for the first, 6.53% for the second.

First: COc1ccc(S(=O)(=O)N(C)C[C@H]2Oc3ccc(NS(=O)(=O)c4cn(C)cn4)cc3C(=O)N([C@H](C)CO)C[C@@H]2C)cc1
Second: Cn1cnc2cc(NS(=O)(=O)c3ccc(Br)cc3)ccc21
The inhibition of the first is lower: -5.84% for the first, -3.25% for the second.

First: O=C(CCc1nnc2ccc(NCc3ccco3)nn12)N1CCN(c2ccccc2F)CC1
Second: O=C(CCC(=O)N1CCN(c2ccccc2F)CC1)N1CCN(c2ccccc2)CC1
The inhibition of the first is lower: 28.5% for the first, 45% for the second.

Compared with `O=C(COc1ccccc1)Nc1ccc(Cl)cc1Cl`, `COc1ccccc1NC(=O)CC1SC(=N)N(c2ccccc2)C1=O` (stereo unspecified) is lower in inhibition: 72.1% for the first, -5.17% for the second.

First: O=C(CCC(=O)c1ccc(F)cc1)OCc1nnc(-c2ccc([N+](=O)[O-])cc2)o1
Second: CCOC(=O)c1ccc(NC(=O)CCc2ccc(C)o2)cc1
The inhibition of the first is lower: 37% for the first, 79.2% for the second.

Going from `Cc1cc(C(=O)N/N=C2\CCCc3ccccc32)c(C)o1` to `CCc1nnc(NC(=O)c2c(-c3ccccc3)noc2C)s1`, the inhibition rises from 8.07% to 13.3%.

Compared with `CC(C)c1ccc2[nH]c3c(c2c1)[C@@H]1CCN2C(=O)CCC[C@H](C3)[C@H]12`, `COc1cc(C2N(c3ccc(Cl)cc3)C(=O)C3CCCN32)cc(OC)c1OC` (stereo unspecified) is lower in inhibition: 18.1% for the first, -23.2% for the second.

First: Cc1c(NS(=O)(=O)c2ccc(N=NN(C)C)cc2)c(=O)n(-c2ccccc2)n1C
Second: O=C(Nc1ccc(S(=O)(=O)Nc2ncccn2)cc1)C1=NN(c2ccccc2)C(=O)CC1
The inhibition of the first is lower: -13.3% for the first, 36.2% for the second.

Compared with `COc1ccc2sc(-c3ccccc3OC)c(-c3ccc4c(c3)OCCO4)c2c1`, `O=C(Nc1cccc2cccnc12)c1ccc2c(c1)OCCO2` is lower in inhibition: 17.4% for the first, 16.4% for the second.

Going from `O=C1NC(=O)/C(=C/c2ccco2)N1` to `Cn1c(O)c(/C=C2/C=CC=N2)c(=O)[nH]c1=O`, the inhibition rises from -3.62% to 75.9%.

Compared with `CSc1c2c(nc3ncnn13)CCC2`, `COCc1cc(C)nc2sc(C(=O)N3CCCC3)c(N)c12` is higher in inhibition: -27.5% for the first, 3.21% for the second.

First: CC(C)CC1=NN(C(=O)c2ccncc2)C(O)(C(F)(F)F)C1 (stereo unspecified)
Second: Cc1ccc(C(=O)N2N=C(c3ccccc3)CC2(O)C(F)(F)F)o1 (stereo unspecified)
The inhibition of the first is lower: 47.5% for the first, 58.8% for the second.

Going from `Cc1ccc(C2=NN(C(=O)c3ccco3)C(O)(C(F)(F)F)C2)cc1` (stereo unspecified) to `O=C(c1ccco1)N1N=C(c2ccc(Br)cc2)CC1(O)C(F)(F)F` (stereo unspecified), the inhibition falls from 71.2% to 29.3%.

Compared with `CCOC(=O)/C(=N\Nc1ccccc1Cl)N1CCN(c2ccccc2OC)CC1`, `COc1ccccc1OC(=O)c1ccc(C)c(S(=O)(=O)N2CCOCC2)c1` is lower in inhibition: 19% for the first, 16.8% for the second.

Compared with `c1ccc(-n2cnc3cc(NCc4cccs4)ccc32)cc1`, `COc1ccc(C(=O)C[n+]2ccc3c(c2)nc(-c2ccccc2)n3C)cc1` is higher in inhibition: 28.9% for the first, 65.3% for the second.

Going from `Cc1ccc(C(=O)O)c(C(=O)Nc2nc3ccccc3s2)c1` to `COc1ccc2nc(NC(=O)c3ccccc3-c3ccccc3C(=O)O)sc2c1`, the inhibition rises from 11.2% to 76.6%.

First: COC(=O)c1ccccc1NC(=O)CN1C(=O)CSC1=O
Second: CC1(C)CC(=O)C(Sc2ccccc2C(=O)O)=C(O)C1
The inhibition of the first is higher: -0.76% for the first, -8.16% for the second.

Going from `CC(C)(C)NCC(O)CON=C1c2ccccc2-c2ccccc21` (stereo unspecified) to `COCCNCC(O)CON=C1c2ccccc2-c2ccccc21` (stereo unspecified), the inhibition falls from 65.3% to 54.3%.

Compared with `COc1ccc(-c2csc3ncnc(N4CCN(c5cccc(C)c5C)CC4)c23)cc1`, `COc1ccc(Cc2nnc(NC(=O)c3c(-c4ccccc4)noc3C)s2)cc1` is lower in inhibition: 11.9% for the first, 4.39% for the second.

Compared with `O=C(NCCN1CCOCC1)C1CCN(S(=O)(=O)N2CCCCC2)CC1`, `CCCNc1nc2nc3ccccn3c(=O)c2cc1C(=O)NCCN1CCOCC1` is lower in inhibition: -2.95% for the first, -18.1% for the second.

Going from `CCOC(=O)N1CCN(S(=O)(=O)c2ccc(C(=O)N(CCCN(C)C)c3nc4ccc(OC)cc4s3)cc2)CC1` to `COc1ccc(OC(=O)c2ccc(OC)c(S(=O)(=O)N3CCOCC3)c2)cc1`, the inhibition rises from 3.45% to 21.9%.

Compared with `C/C(=C\C(=O)c1ccccc1)Nc1ccc(O)cc1`, `COc1ccc(NC(=O)Nc2c(O)ccc3ccccc23)cc1` is lower in inhibition: 29.4% for the first, 17.9% for the second.

Compared with `COc1ccc(C(=O)c2c3ccc(OC)cc3[n+]([O-])n2Cc2ccc(C(N)=O)cc2)cc1`, `COc1ccc(C(=O)Nc2ccc(O)c3ccccc23)cc1` is higher in inhibition: 17.1% for the first, 75.7% for the second.

Going from `COc1ccc(-c2nnc(SCC(=O)N(C)C3CCS(=O)(=O)C3)n2C(C)C)cc1` (stereo unspecified) to `COc1ccc(-c2cc(C(=O)Nc3c(F)cc(F)cc3Br)no2)cc1`, the inhibition rises from -12.8% to 79.1%.

Going from `Cc1ccc(C2=N/C(=C\N3CCCCC3)C(=O)O2)cc1` to `CC1=N/C(=C/c2cccnc2)C(=O)O1`, the inhibition falls from 21.3% to -16.7%.

Compared with `COc1ccccc1C(c1c(N)n(C)c(=O)n(C)c1=O)C(C)[N+](=O)[O-]` (stereo unspecified), `COc1cc(C(C[N+](=O)[O-])c2c(N)n(C)c(=O)n(C)c2=O)ccc1O` (stereo unspecified) is lower in inhibition: 53% for the first, 23.3% for the second.

Compared with `COc1ccc(CCN(C)Cc2ccncc2)cc1OC`, `Cc1[nH]c2ccc(F)cc2c1CCN(Cc1ccncc1)C(=S)Nc1cccc(F)c1` is higher in inhibition: 1.96% for the first, 16.2% for the second.

Compared with `O=C(Nc1cccc2cccnc12)c1cccc([N+](=O)[O-])c1`, `O=[N+]([O-])c1ccc(Oc2cccc3cccnc23)c([N+](=O)[O-])c1` is higher in inhibition: 14.7% for the first, 72% for the second.

First: Cc1ccc(S(=O)(=O)NCc2cccnc2)cc1C
Second: Cc1cc(S(=O)(=O)NCCC2=CCCCC2)ccc1Br
The inhibition of the first is lower: 3.38% for the first, 34.3% for the second.

Compared with `Cn1c(SCc2nc3ccccc3[nH]2)nnc1-c1cnccn1`, `Cc1cccc(CN2CCc3c([nH]c4ccccc34)C2C(C)(C)C)n1` (stereo unspecified) is higher in inhibition: 11% for the first, 14.5% for the second.

First: CCOC(=O)Cn1c(=O)oc2ccc(C)cc21
Second: Cc1noc(C)c1COC(=O)CCc1nc2ccccc2c(=O)[nH]1
The inhibition of the first is higher: 16.3% for the first, -4.31% for the second.

Compared with `CCn1cc(/C=N/NC(=O)c2ccc3c(c2)OCO3)c(C)n1`, `Cc1ccc2cc(/C=N/NC(=O)CN3CCOCC3)c(Cl)nc2c1` is higher in inhibition: -8.38% for the first, 6.43% for the second.

First: CCN(CC)C(=O)c1sc2nc(Cc3ccccc3)[nH]c(=O)c2c1C
Second: CCCCn1c(O)c(/C=C2\C=Nc3ccccc32)c(=O)[nH]c1=O
The inhibition of the first is lower: 11% for the first, 59% for the second.

Compared with `O=C(N/N=C/c1ccc(N2CCOCC2)cc1)C1CC1`, `O=C(CN1CCN(c2ccc(Cl)cc2)CC1)Nc1cccc(F)c1` is higher in inhibition: 3.95% for the first, 69% for the second.

First: O=C(C1=C[C@H](c2ccc(C(F)(F)F)cc2)C[C@H](OCc2ccc(CO)cc2)O1)N1CCCCCCC1
Second: O=C(CCNS(=O)(=O)c1ccc(OC(F)(F)F)cc1)N1CCN(C/C=C/c2ccccc2)CC1
The inhibition of the first is lower: 23% for the first, 47.4% for the second.

Compared with `OC(CNCC1CCCO1)Cn1c2ccccc2c2ccccc21` (stereo unspecified), `OC(CNCC1CCCO1)COc1ccc(OCC(O)CNCC2CCCO2)cc1` (stereo unspecified) is lower in inhibition: 25.3% for the first, 10.8% for the second.

First: Cc1ccc(O)c(CNc2nccs2)c1
Second: Cc1ccc(CCC(=O)Nc2ccc(CC(=O)O)cc2)o1
The inhibition of the first is lower: -1.47% for the first, 9.94% for the second.

Going from `O=C1CNC(=S)N1CCCn1ccnc1` to `CCCCn1c(O)c(C=NCCCn2ccnc2)c(=O)[nH]c1=O`, the inhibition rises from 2.92% to 5.46%.

First: Cc1ccc(CCC(=O)Nc2ccc(C#N)cc2)o1
Second: CC(=O)Nc1ccc(NC(=O)CCc2ccc(C)o2)cc1
The inhibition of the first is higher: 50.3% for the first, 16.7% for the second.

First: O=C(Nc1c(F)cc(F)cc1Br)c1cc(-c2ccc(O)cc2)on1
Second: CCC(CC)c1nnc(NC(=O)c2cc(-c3ccccc3)nc3ccccc23)s1
The inhibition of the first is higher: 79.2% for the first, 18.4% for the second.

First: CN(/N=C/C=C/c1ccccc1)C1=NS(=O)(=O)c2ccccc21
Second: O=S1(=O)N=C(N/N=C/c2ccccn2)c2ccccc21
The inhibition of the first is lower: -1.47% for the first, 10.2% for the second.

Compared with `O=C(NC(=S)NCC1CCCO1)c1ccc(Br)o1` (stereo unspecified), `CCCCn1c(O)c(/C=N/NC(=O)c2ccncc2)c(=O)[nH]c1=O` is higher in inhibition: -17.8% for the first, 53.7% for the second.

Going from `O=c1[nH]c(=O)n(Cc2ccccc2Cl)c(O)c1C=Nc1ccc(F)cc1` to `O=c1[nH]c(=O)n(Cc2ccccc2)c(O)c1/C=C1\C=Nc2ccccc21`, the inhibition rises from -1.58% to 66.3%.

Compound `O=C(Nc1cccc(-n2cnnn2)c1)c1ccncc1` has an inhibition of 0.55%.
